# Inconclusive results are not listed. Entries that show only a call come without a potency. Values without a mark were called inactive. Active and inactive are the calls of the source. Unless noted, the call rests on the fitted dose curve; in most records, active means well fitted curve in the direction sought with a large enough effect in the repeat runs; inconclusive means weak or mixed curves; inactive means no such curve, though single readings can be large; an effect the other way counts as inactive or inconclusive.
# How the values were obtained:
# [1] = qHTS assay to identify small molecule agonists of the RXR signaling pathway - cell viability counter screen (AID 1159529);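 further: HEK 293T cells carrying an RXR-alpha UAS beta-lactamase reporter; series mostly up to about 77 µM; nearly all actives have a fitted effect of over 50% in size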
# Outline: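 In this parallel viability measure, GeneBLAzer RXR-alpha HEK 293T cells (2% charcoal-stripped FBS) were given a 5 hr preincubation, treated with compounds 16 hr at 37 C, and read by CellTiter-Glo luminescence.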
# [2] = qHTS assay to identify small molecule antagonists of the retinoid acid receptor (RAR) signaling pathway - cell viability counter screen (AID 1159551); further: nearly all actives have a fitted effect of over 35% in size
# Outline: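 C3RL4 RARE-luciferase cells, 1,000/well, incubated overnight, then dosed with compound plus 1 uM retinol (final). After 6 hr at 37 C, viability read by CellTiter-Glo ATP luminescence following 30 min at room temperature.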
# [3] = qHTS assay to identify small molecule antagonists of the estrogen related receptor (ERR) signaling pathway from Tox21 library - cell viability counter screen (AID 1224834); further: nearly all actives have a fitted effect of over 30% in size
# Outline: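 ERR reporter cells, 2,000 per well, rested 6 h, then exposed to compound in DMSO for 17.5 hours at 37 C. Viability read as fluorescence after 30 min with CellTiter-Fluor.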
# [4] = molecular target: Luciferin 4-monooxygenase (Photinus pyralis) (UniProt P08659); assay: qHTS assay to identify small molecule inhibitors of firefly luciferase (AID 1224835); further: nearly all actives have a fitted effect of over 25% in size; further: potency means the concentration at half of the fitted maximal effect
# Sequence of Luciferin 4-monooxygenase (Photinus pyralis) (P08659 whole entry, looked up): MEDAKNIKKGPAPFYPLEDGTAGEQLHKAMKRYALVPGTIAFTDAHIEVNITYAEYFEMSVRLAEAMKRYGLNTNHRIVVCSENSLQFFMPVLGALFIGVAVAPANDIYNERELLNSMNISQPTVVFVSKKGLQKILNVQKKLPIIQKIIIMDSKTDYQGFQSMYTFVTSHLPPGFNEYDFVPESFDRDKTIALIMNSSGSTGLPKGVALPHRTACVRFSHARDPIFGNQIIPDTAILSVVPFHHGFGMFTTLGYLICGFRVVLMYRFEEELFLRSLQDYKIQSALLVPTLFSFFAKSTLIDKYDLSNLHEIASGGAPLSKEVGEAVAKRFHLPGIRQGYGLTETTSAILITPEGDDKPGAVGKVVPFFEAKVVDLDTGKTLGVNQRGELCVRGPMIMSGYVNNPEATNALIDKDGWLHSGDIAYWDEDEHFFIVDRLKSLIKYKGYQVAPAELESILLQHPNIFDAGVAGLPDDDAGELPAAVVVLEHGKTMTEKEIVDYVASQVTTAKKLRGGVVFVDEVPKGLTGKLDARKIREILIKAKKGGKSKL
# Outline: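 Quantitative HTS format; KM concentrations of both substrates. Purified P. pyralis FLuc activity quantified from luminescence images.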
# [5] = qHTS assay to identify small molecule agonists of the constitutive androstane receptor (CAR) signaling pathway - cell viability counter screen (AID 1224836); further: series mostly up to about 92 µM; nearly all actives have a fitted effect of over 45% in size
# Outline: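 Using CellTiter-Fluor, viability of HepG2 cells harbouring hCAR and CYP2B6-2.2kb was measured following 23 h incubation with a 15-concentration compound series plus PK11195 (0.75 uM final).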
# [6] = qHTS assay to identify small molecule antagonists of the constitutive androstane receptor (CAR) signaling pathway - cell viability counter screen (AID 1224837); further: series mostly up to about 92 µM; nearly all actives have a fitted effect of over 45% in size
# Outline: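 HepG2 cells stably carrying hCAR and CYP2B6-2.2kb reporter, stimulated with 50 nM CITCO and compounds at 15 concentrations for 23 h at 37 C. Viability measured by CellTiter-Fluor fluorescence.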
# [7] = molecular target: Nuclear receptor subfamily 1 group I member 3 (Homo sapiens) (UniProt Q14994); assay: qHTS assay to identify small molecule antagonists of the constitutive androstane receptor (CAR) signaling pathway (AID 1224838); further: nearly all actives have a fitted effect of over 40% in size
# Sequence of Nuclear receptor subfamily 1 group I member 3 (Homo sapiens) (Q14994 whole entry, looked up): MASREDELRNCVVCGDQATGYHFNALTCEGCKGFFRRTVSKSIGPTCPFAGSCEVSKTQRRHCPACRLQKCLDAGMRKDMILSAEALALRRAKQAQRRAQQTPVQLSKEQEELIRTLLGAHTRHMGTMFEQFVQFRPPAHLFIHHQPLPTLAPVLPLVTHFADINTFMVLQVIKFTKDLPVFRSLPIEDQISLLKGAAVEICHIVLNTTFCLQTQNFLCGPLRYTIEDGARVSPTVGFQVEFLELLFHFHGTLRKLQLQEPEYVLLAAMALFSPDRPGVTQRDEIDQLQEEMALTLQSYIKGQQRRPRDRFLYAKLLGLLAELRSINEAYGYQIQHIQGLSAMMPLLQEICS
# Outline: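 HepG2 cells stably carrying hCAR and a CYP2B6-2.2kb luciferase reporter, seeded 4 hrs before compound (15 concentrations). Stimulated with 50 nM CITCO for 24 hr at 37 C. ONE-Glo luminescence read after 30 min at room temperature.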
# [8] = molecular target: Nuclear receptor subfamily 1 group I member 3 (Homo sapiens) (UniProt Q14994); assay: qHTS assay to identify small molecule agonists of the constitutive androstane receptor (CAR) signaling pathway (AID 1224839); further: nearly all actives have a fitted effect of over 15% in size; further: potency means the concentration at half of the fitted maximal effect
# Outline: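 Double-stable HepG2 cells (hCAR, CYP2B6-2.2kb) seeded 4 h before compound addition. Exposure 24 h with 0.75 uM PK11195 final. Luciferase detected by ONE-Glo.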
# [9] = qHTS assay to identify small molecule antagonists of the estrogen related receptor signaling pathway with the pleiotropic PPARgamma coactivator (PGC) from Tox21 10K library - cell viability counter screen (AID 1224840; active means well fitted cell-killing curve with a large enough effect in the repeat runs, not every such curve was filed as active; further: nearly all actives have a fitted effect of over 40% in size)
# Outline: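 PGC/ERR cells (2,000/well) plated 6 h, then compound-treated for 17.5 h at 37 C. Viability measured by CellTiter-Fluor fluorescence after 30 min at 37 C, multiplexed with the pathway assay.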
# [10] = qHTS assay to identify small molecule antagonists of the estrogen related receptor signaling pathway with the pleiotropic PPARgamma coactivator (PGC) from Tox21 10K library (AID 1224841; call rule not given here; further: series mostly up to about 92 µM; actives are mostly falling curves and most rising ones were filed inactive; nearly all actives have a fitted effect of over 50% in size)
# Outline: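 PGC/ERR cell line, 2,000 cells/well, pre-incubated 6 hours at 37 C, then exposed to compounds for 18 hours at 37 C; luciferase read with One-Glo luminescence after 30 min at room temperature.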
# [11] = qHTS assay to identify small molecule agonists of the estrogen related receptor signaling pathway with the pleiotropic PPARgamma coactivator (PGC) from Tox21 10K library (AID 1224842); further: nearly all actives have a fitted effect of over 15% in size
# Outline: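 PGC/ERR reporter cells (NTP line) were seeded 2,000 per well, rested 6 h at 37 C/5% CO2, then pin-dosed with compounds in DMSO for 18 h at 37 C; luciferase read by One-Glo luminescence after 30 min at room temperature.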
# [12] = qHTS assay to identify small molecule antagonists of the retinoic acid receptor (RAR) signaling pathway (AID 1159552; further: nearly all actives have a fitted effect of over 50% in size)
# Outline: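 C3RL4 RARE-luc cells, overnight plating; retinol 1 uM final added right after compound; 6 hr 37 C; luciferase read at 30 min RT.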
# [13] = qHTS assay to identify small molecule antagonists of the estrogen related receptor (ERR) signaling pathway - cell viability counter screen (AID 1224818); further: series mostly up to about 46 µM
# Outline: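 ERR cells, 2,000 per well, compound added after 6 h and incubated 17.5 h at 37 C. Viability read by CellTiter-Fluor fluorescence after a further 30 min at 37 C.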
# [14] = qHTS assay to identify small molecule antagonists of the estrogen related receptor (ERR) signaling pathway (AID 1224819;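 further: luminescence from an ERR-driven luciferase reporter measured with One-Glo reagent; series mostly up to about 46 µM; nearly all actives have a fitted effect of over 50% in size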)
# Outline: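 ERR reporter cell line (NTP) plated at 2,000 cells/well, settled 6 h at 37C/5% CO2, then exposed to LOPAC compounds for 18 h at 37C. One-Glo luciferase luminescence read after 30 min at room temperature.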
# [15] = system: estrogen-related receptor alpha (ERRalpha) with PGC-1alpha coactivator, human; assay: qHTS assay to identify small molecule antagonists of the estrogen related receptor signaling pathway with the pleiotropic PPARgamma coactivator (PGC) (AID 1224821; calls by dose curve)
# Outline: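 Quantitative HTS for antagonism: PGC/ERR cells received compounds after 6 h attachment and were incubated 18 h at 37 C, with luminescence (One-Glo) as the endpoint.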
# [16] = qHTS assay to identify small molecule antagonists of the estrogen related receptor signaling pathway with the pleiotropic PPARgamma coactivator (PGC) cell viability counter screen (AID 1224822; further: series mostly up to about 46 µM)
# Outline: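 PGC/ERR cells rested 6 h, then compound-treated 17.5 h at 37 C. CellTiter-Fluor added for 30 min at 37 C, viability measured by fluorescence intensity.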
# [17] = qHTS assay to identify small molecule agonists of the estrogen related receptor signaling pathway with the pleiotropic PPARgamma coactivator (PGC) (AID 1224823)
# Outline: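 Cell-based luciferase assay in the NTP-supplied PGC/ERR line, 2,000 cells/well; 18 h compound exposure at 37 C, luminescence after One-Glo.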
# [18] = qHTS assay to identify small molecule agonists of the retinoic acid receptor (RAR) signaling pathway (AID 1159553); further: potency means the concentration at half of the fitted maximal effect
# Outline: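 C3RL4 RARE-luciferase cells were seeded at 1,000/well and grown overnight at 37 C, then exposed to compounds for 6 hr at 37 C, 5% CO2. Luciferase reagent was added and luminescence was read after 30 min at room temperature.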
structure (smiles),measurement,setting,value
CC(=O)S[C@H](C(=O)N[C@H]1Cc2ccccc2[C@H]2CCC[C@@H](C(=O)O)N2C1=O)C(C)C,Potency,[1],inactive
same,outcome,[2],inactive
same,Potency,[3],inactive
same,Potency,[4],inactive
same,Potency,[5],inactive
same,Potency,[6],inactive
same,Potency,[7],inactive
same,Potency,[8],inactive
same,Potency,[9],inactive
same,Potency,[10],inactive
same,Potency,[11],inactive
CC(C)Oc1ccccc1O,Potency,[1],inactive
same,outcome,[2],inactive
same,Potency,[3],inactive
same,Potency,[4],inactive
same,Potency,[5],inactive
same,Potency,[6],inactive
same,Potency,[7],inactive
same,Potency,[8],inactive
same,Potency,[9],inactive
same,Potency,[11],inactive
CC[C@H](NC(C)C)[C@H](O)c1ccc(O)c2[nH]c(=O)ccc12,Potency,[1],inactive
same,outcome,[2],inactive
same,outcome,[12],inactive
same,Potency,[3],inactive
same,Potency,[4],inactive
same,Potency,[5],inactive
same,Potency,[6],inactive
same,Potency,[9],inactive
same,Potency,[10],inactive
same,Potency,[11],inactive
CCCCC(CC)COCCC#N (centres undefined),Potency,[1],inactive
same,outcome,[2],inactive
same,Potency,[3],inactive
same,Potency,[4],inactive
same,Potency,[5],inactive
same,Potency,[6],inactive
same,Potency,[7],inactive
same,Potency,[8],inactive
same,Potency,[9],inactive
O=C(Nc1ccccc1)c1cc([N+](=O)[O-])ccc1Cl,Potency,[1],inactive
same,outcome,[2],inactive
same,outcome,[13],inactive
same,Potency,[14],inactive
same,outcome,[15],inactive
same,outcome,[16],inactive
same,outcome,[17],inactive
same,Potency,[3],inactive
same,Potency,[4],inactive
same,Potency,[5],inactive
same,Potency,[6],inactive
same,Potency,[7],inactive
same,Potency,[8],inactive
same,Potency,[9],inactive
same,Potency,[11],inactive
FC1(F)C(F)(F)C(F)(F)C2(F)C(F)(C1(F)F)C(F)(F)C(F)(F)C1(F)C(F)(F)C(F)(F)C(F)(F)C(F)(F)C12F (centres undefined),Potency,[1],inactive
same,outcome,[2],inactive
same,Potency,[3],inactive
same,Potency,[4],inactive
same,Potency,[5],inactive
same,Potency,[6],inactive
same,Potency,[7],inactive
same,Potency,[9],inactive
CC1(COc2ccc(CC3SC(=O)NC3=O)cc2)CCCCC1 (centres undefined),Potency,[1],inactive
same,outcome,[2],inactive
same,Potency,[3],inactive
same,Potency,[4],27.5 µM (active)
same,Potency,[5],inactive
same,Potency,[6],inactive
same,Potency,[7],inactive
same,Potency,[9],inactive
CCCCCCCCNC,Potency,[1],inactive
same,outcome,[2],inactive
same,Potency,[3],inactive
same,Potency,[4],inactive
same,Potency,[5],inactive
same,Potency,[6],inactive
same,Potency,[7],inactive
same,Potency,[9],inactive
O=C(OCCN1CCOCC1)c1cccnc1Nc1cccc(C(F)(F)F)c1,Potency,[1],inactive
same,outcome,[2],inactive
same,Potency,[3],inactive
same,Potency,[4],inactive
same,Potency,[5],inactive
same,Potency,[6],inactive
same,Potency,[7],inactive
same,Potency,[8],inactive
same,Potency,[9],inactive
CCC(=O)O[C@]1(C(=O)COC)[C@@H](C)C[C@H]2[C@@H]3CCC4=CC(=O)C=C[C@]4(C)C3(F)[C@@H](O)C[C@@]21C (some centres undefined),Potency,[1],inactive
same,outcome,[2],inactive
same,Potency,[18],inactive
same,Potency,[3],inactive
same,Potency,[4],inactive
same,Potency,[5],inactive
same,Potency,[6],inactive
same,Potency,[7],inactive
same,Potency,[9],inactive
same,Potency,[11],inactive
C[C@@H](O)[C@H]1C(=O)N2C(C(=O)O)=C(S[C@@H]3CN[C@H](CNS(N)(=O)=O)C3)[C@H](C)[C@H]12,Potency,[1],inactive
same,outcome,[2],inactive
same,Potency,[3],inactive
same,Potency,[4],inactive
same,Potency,[5],inactive
same,Potency,[6],inactive
same,Potency,[8],inactive
same,Potency,[9],inactive
Cc1ccccc1CCO,Potency,[1],inactive
same,outcome,[12],inactive
same,Potency,[18],inactive
same,Potency,[3],inactive
same,Potency,[4],inactive
same,Potency,[5],inactive
same,Potency,[6],inactive
same,Potency,[9],inactive
same,Potency,[10],inactive
same,Potency,[11],inactive
C[Si](C)(C)O[Si](C)(C)O[Si](C)(C)C,Potency,[1],inactive
same,outcome,[2],inactive
same,Potency,[3],inactive
same,Potency,[4],inactive
same,Potency,[5],inactive
same,Potency,[6],inactive
same,Potency,[9],inactive
Nc1ccccc1Nc1ccccc1,Potency,[1],inactive
same,outcome,[12],inactive
same,Potency,[5],inactive
same,Potency,[7],inactive
same,Potency,[8],54.6 µM (active)
CCC(CC)C(=O)O,Potency,[1],inactive
same,outcome,[12],inactive
same,Potency,[3],inactive
same,Potency,[4],inactive
same,Potency,[5],inactive
same,Potency,[6],inactive
same,Potency,[7],inactive
same,Potency,[9],inactive
O=C(Nc1ccc2c(c1)Cc1ccccc1-2)C(F)(F)F,Potency,[1],inactive
same,outcome,[12],inactive
same,Potency,[18],6.86 µM (active)
same,Potency,[3],inactive
same,Potency,[4],6.33 µM (active)
same,Potency,[5],inactive
same,Potency,[6],inactive
same,Potency,[7],inactive
same,Potency,[8],27.3 µM (active)
same,Potency,[9],inactive
COC(=O)Cc1cccc2ccccc12,Potency,[1],inactive
same,outcome,[2],inactive
same,Potency,[4],inactive
same,Potency,[5],inactive
same,Potency,[6],inactive
same,Potency,[8],34.4 µM (active)
same,Potency,[9],inactive
COc1ccc(/C(C)=C/C(=O)O)c(OC)c1,Potency,[1],inactive
same,outcome,[2],inactive
same,Potency,[3],inactive
same,Potency,[4],inactive
same,Potency,[5],inactive
same,Potency,[6],inactive
same,Potency,[9],inactive
same,Potency,[10],inactive
same,Potency,[11],inactive
CC(=O)Nc1ccccc1O,Potency,[1],inactive
same,outcome,[2],inactive
same,Potency,[3],inactive
same,Potency,[5],inactive
same,Potency,[6],inactive
same,Potency,[9],inactive
same,Potency,[11],inactive
c1ccc(-c2ccc(-c3ccccc3)cc2)cc1,"activity change, negative = cytotoxicity",[1],4.66% [at 15.8 µM]
same,"activity, negative = inhibition",[12],100% [at 19 µM]
same,Potency,[18],0.996 µM (active)
same,"viability change, negative = cytotoxic",[3],0.464% [at 19 µM]
same,Potency,[4],0.82 µM (active)
same,"viability change, negative = cytotoxic",[5],4.23% [at 19 µM]
same,"activity change, negative = cytotoxicity",[6],-2.21% [at 19 µM]
same,"activity, negative = inhibition",[7],139% [at 19 µM]
same,"viability change, negative = cytotoxic",[9],3.19% [at 19 µM]
C[C@]12CCC(=O)C=C1[C@@H]1C[C@@H]1[C@H]1[C@@H]3[C@@H]4C[C@@H]4[C@@]4(CCC(=O)O4)[C@@]3(C)CC[C@@H]12,Potency,[1],inactive
same,Potency,[18],inactive
same,Potency,[3],inactive
same,Potency,[4],inactive
same,Potency,[5],inactive
same,Potency,[6],inactive
same,Potency,[7],inactive
same,Potency,[9],inactive
same,Potency,[11],inactive
O=C(O)CCc1nc2ccccc2[nH]1,Potency,[1],inactive
same,outcome,[12],inactive
same,Potency,[18],inactive
same,Potency,[3],inactive
same,Potency,[4],inactive
same,Potency,[5],inactive
same,Potency,[6],inactive
same,Potency,[7],inactive
same,Potency,[9],inactive
C=Cc1ccc(C=C)cc1,Potency,[1],inactive
same,outcome,[2],inactive
same,Potency,[3],inactive
same,Potency,[4],inactive
same,Potency,[5],inactive
same,Potency,[6],inactive
same,Potency,[9],inactive
same,Potency,[11],inactive

# — PubChem BioAssay (Tox21)
